# What was measured:
# ETS1 [1] = biological target: T1, ETS1 (UniProt P14921); assay: ETS1 binding intensity (PBM fluorescence), ETS1 alone (arbitrary fluorescence units); higher = stronger binding; conditions: ETS1 concentration 1 nM; RUNX1 concentration 0 nM
# T1 sequence: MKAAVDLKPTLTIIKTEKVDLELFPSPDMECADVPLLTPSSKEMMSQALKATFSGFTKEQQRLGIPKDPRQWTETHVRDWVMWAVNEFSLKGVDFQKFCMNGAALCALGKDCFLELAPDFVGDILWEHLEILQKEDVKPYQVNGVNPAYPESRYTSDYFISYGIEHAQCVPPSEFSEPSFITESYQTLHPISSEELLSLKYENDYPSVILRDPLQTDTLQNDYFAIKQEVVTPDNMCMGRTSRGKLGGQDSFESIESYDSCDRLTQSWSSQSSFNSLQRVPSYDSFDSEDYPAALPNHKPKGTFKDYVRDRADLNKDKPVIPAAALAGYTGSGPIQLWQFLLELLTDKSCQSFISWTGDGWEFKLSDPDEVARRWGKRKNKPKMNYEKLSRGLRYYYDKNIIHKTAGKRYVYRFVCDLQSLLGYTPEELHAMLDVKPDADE
# ETS1 [2] = biological target: T1, ETS1; assay: ETS1 binding intensity (PBM fluorescence) in presence of RUNX1, normalised to ETS1-only experiment (arbitrary fluorescence units); higher = stronger binding; conditions: ETS1 concentration 1 nM; RUNX1 concentration 25 nM
# RUNX1 [3] = biological target: RUNX1 (UniProt Q01196); assay: RUNX1 binding intensity (PBM fluorescence) in presence of ETS1, normalised to RUNX1-only experiment (arbitrary fluorescence units); higher = stronger binding; conditions: RUNX1 concentration 2 nM; ETS1 concentration 25 nM
# Description: (§1)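 Cooperative gcPBM on 36-bp genomic probes with neighbouring ETS1 and RUNX1 sites. Recombinant human RUNX1 (2 nM) was incubated alone or with ETS1 (25 nM) and detected with anti-RUNX1 antibody plus Alexa488 secondary. Values are medians over 4 replicate spots; the RUNX1+ETS1 data were normalised to the RUNX1-only data. The probes sit in constant array flanks that are not printed.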
# RUNX1 [4] = biological target: RUNX1 (UniProt Q01196); assay: RUNX1 binding intensity (PBM fluorescence), RUNX1 alone (arbitrary fluorescence units); higher = stronger binding; conditions: RUNX1 concentration 2 nM; ETS1 concentration 0 nM
# Description: as §1
# 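Wherever RUNX1 binding intensity (PBM fluorescence) in presence of ETS1, normalised to RUNX1-only experiment is given: Full-length recombinant human ETS1 or RUNX1 bound to double-stranded 36-bp genomic probes on microarrays, detected by protein-specific primary antibody and Alexa488 secondary, spot fluorescence as median of four replicate spots.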
# 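Wherever RUNX1 binding intensity (PBM fluorescence), RUNX1 alone is given: Full-length recombinant human RUNX1 bound to double-stranded 36-bp genomic probes on a high-density microarray, scored as Alexa488 fluorescence per spot via anti-RUNX1 antibody, median of four replicate spots.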
# Chain of RUNX1 (Q01196 whole entry): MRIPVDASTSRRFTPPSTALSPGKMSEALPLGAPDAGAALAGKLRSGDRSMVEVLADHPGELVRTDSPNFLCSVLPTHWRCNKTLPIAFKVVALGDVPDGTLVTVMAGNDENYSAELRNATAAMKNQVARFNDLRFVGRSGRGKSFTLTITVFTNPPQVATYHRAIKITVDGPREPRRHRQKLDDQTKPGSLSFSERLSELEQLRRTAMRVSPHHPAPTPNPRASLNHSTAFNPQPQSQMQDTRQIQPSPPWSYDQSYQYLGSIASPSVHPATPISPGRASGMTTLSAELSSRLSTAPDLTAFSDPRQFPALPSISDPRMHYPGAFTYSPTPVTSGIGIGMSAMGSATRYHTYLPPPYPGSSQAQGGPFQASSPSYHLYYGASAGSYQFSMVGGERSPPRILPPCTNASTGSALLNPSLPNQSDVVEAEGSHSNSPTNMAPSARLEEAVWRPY
sequence,measurement,setting,value
TGGATGGCGGCGGATACTGCCCATGCCGCAAGGCCG,ETS1 binding intensity,ETS1 [1],464
GAACCCCAAGTTCCGGCTGGCACTGCGGCGGAGCCT,ETS1 binding intensity,ETS1 [1],452
ACATGGTCTCGCTTCCTGTTTACACCACAGAAAGCT,ETS1 binding intensity,ETS1 [2],4140
same,RUNX1 binding intensity,RUNX1 [3],1850
GGTACCAAGGGCAGAGGATGTGGTGAGGTGTGGAGG,ETS1 binding intensity,ETS1 [1],940
GACATCCAGGAAGTGGTGAGAAACCACGTGTGTGTT,ETS1 binding intensity,ETS1 [2],4150
same,RUNX1 binding intensity,RUNX1 [3],3070
CGAAGGAGGAAGCTGCACAGGGTGTCTGTGGCTGGC,ETS1 binding intensity,ETS1 [1],443
ACTTTAATAGAGTCCGGATGCGGTTAGGCTGACAGA,RUNX1 binding intensity,RUNX1 [4],2000
same,ETS1 binding intensity,ETS1 [2],30400
same,RUNX1 binding intensity,RUNX1 [3],7430
ATGCAGAAGCTACAGGAAGAAGCCGCAGGCCAAGCT,ETS1 binding intensity,ETS1 [1],844
TAGTCCGCTACAGGAAGGTGGTCATCCTCGGATACC,ETS1 binding intensity,ETS1 [1],1110
CCCGCGACACAAGGCGGATGTGGTACCCTCACTTGT,ETS1 binding intensity,ETS1 [2],5070
same,RUNX1 binding intensity,RUNX1 [3],1200
CCCGGAGGACGTCCGGCCTCTGTGAGCCGCAACCTT,ETS1 binding intensity,ETS1 [2],561
same,RUNX1 binding intensity,RUNX1 [3],1370
CCGAAGAGGAAGCTCCACAGGACCTCCGCGGTCAGC,ETS1 binding intensity,ETS1 [1],397
CAGATTCGTGTTTCCGTGCCCGCAGCTCCGTCAGCT,ETS1 binding intensity,ETS1 [1],467
AGCTTGACGAAGGCTTCCTGTGGTTTGGGTTGATGT,RUNX1 binding intensity,RUNX1 [4],824
same,ETS1 binding intensity,ETS1 [2],964
same,RUNX1 binding intensity,RUNX1 [3],1530
AGTTTCTCCAGGAAGCGCTGAGGTTTTCTCAGAAGT,ETS1 binding intensity,ETS1 [1],763
GAAGTCACATCCTGTCTGTTGCGGCAGGGCACAGAG,RUNX1 binding intensity,RUNX1 [4],756
same,ETS1 binding intensity,ETS1 [2],1520
same,RUNX1 binding intensity,RUNX1 [3],1750
ACAGCGCCTCTTCCTGCTCTACCACATCTGATGTCC,ETS1 binding intensity,ETS1 [1],512
GTTCTTCCACGTCCGCGTTACCCACAACGGCAGTGG,RUNX1 binding intensity,RUNX1 [4],1020
same,ETS1 binding intensity,ETS1 [2],606
same,RUNX1 binding intensity,RUNX1 [3],1090
CCATGAGGAGGGAGGAAATAGTGGTACGAGGGCTGC,ETS1 binding intensity,ETS1 [1],1040
CTCTGAGCAGGAAGTGACAAAACCACGCAGGGCAGG,RUNX1 binding intensity,RUNX1 [4],798
same,ETS1 binding intensity,ETS1 [2],6770
same,RUNX1 binding intensity,RUNX1 [3],1160
TGCAGTCTCAACTTCCTGCGGTCAAGTGATCCTTCA,ETS1 binding intensity,ETS1 [2],1410
same,RUNX1 binding intensity,RUNX1 [3],6540
CCTCTTGCTGCCTCTTCCTGTGGTCTTTTCTCTGTC,RUNX1 binding intensity,RUNX1 [4],1840
same,ETS1 binding intensity,ETS1 [2],951
same,RUNX1 binding intensity,RUNX1 [3],2720
GAGGCAGGCGGATGTCAGTGTGGTTAGAGCACAGTG,ETS1 binding intensity,ETS1 [2],3310
same,RUNX1 binding intensity,RUNX1 [3],1960
TCCCCTGTCTTCCGGAGGCTGCGGCGCAGCGGCGCA,ETS1 binding intensity,ETS1 [1],403
TCTTGTTTCTTCCGTTACCGGAGCGCGGTCACGTGA,RUNX1 binding intensity,RUNX1 [4],979
same,ETS1 binding intensity,ETS1 [2],438
same,RUNX1 binding intensity,RUNX1 [3],1570
CACCTCAGCTTCCTGTGTAGCTGGGACCACAGGCAT,RUNX1 binding intensity,RUNX1 [4],827
same,ETS1 binding intensity,ETS1 [2],888
same,RUNX1 binding intensity,RUNX1 [3],1560
CTTCATCAACCCATCCTGTCTTGTGGTTAAGTCAAG,RUNX1 binding intensity,RUNX1 [4],4120
same,ETS1 binding intensity,ETS1 [2],1700
same,RUNX1 binding intensity,RUNX1 [3],6360
GCCATCCGCAGGACTCCGCGTTCTCGCGGTAAGTGG,RUNX1 binding intensity,RUNX1 [4],736
same,ETS1 binding intensity,ETS1 [2],464
same,RUNX1 binding intensity,RUNX1 [3],883
CAGCTGCCTCCAGGAAGCGGTAAGTGACTCTGGTGG,ETS1 binding intensity,ETS1 [1],1150
CCAGGGCCGGAAGTGCTGGTGGTGGTTTCCATCATG,RUNX1 binding intensity,RUNX1 [4],733
same,ETS1 binding intensity,ETS1 [2],13900
same,RUNX1 binding intensity,RUNX1 [3],1750
GTGCTCCTCGCTTCCTCCGCGGTCTTCCGAGCGGTC,ETS1 binding intensity,ETS1 [2],365
same,RUNX1 binding intensity,RUNX1 [3],1370
TGGGGAGCAGGAAGCTGGGGGCGGTTGTGGAGGGAC,ETS1 binding intensity,ETS1 [2],1600
same,RUNX1 binding intensity,RUNX1 [3],867
ACTCCGCCCCTTCCGCCTGGCGGTTCCACTTCTCGG,ETS1 binding intensity,ETS1 [1],480
TTTCGAGAAAACCGGAAGTGCGTGGTCACGCCCCGC,RUNX1 binding intensity,RUNX1 [4],733
same,ETS1 binding intensity,ETS1 [2],38100
same,RUNX1 binding intensity,RUNX1 [3],1670
CTTCTACTTCCTGCCCCGCCCCCAGCTGTGGTCACA,ETS1 binding intensity,ETS1 [2],3150
same,RUNX1 binding intensity,RUNX1 [3],3430
ATTCTGCATCCTGTGCTCTTTCCATGAGACCACAAA,ETS1 binding intensity,ETS1 [1],448
CCAAAAAGGAAGGAAACCAGAAAGCCACAGAATGGT,ETS1 binding intensity,ETS1 [1],487
GAAATCACATCCTTTTGCAAAACCACAGGTGTTTTG,ETS1 binding intensity,ETS1 [1],409
same,RUNX1 binding intensity,RUNX1 [4],1320
TCCTCCATGCAGGAAAACCTCTGTGGTCTGGGAGCT,ETS1 binding intensity,ETS1 [1],438
same,RUNX1 binding intensity,RUNX1 [4],867
AGCGACAGCGGATGCTCTCTGGCCGCAACATTCTTT,ETS1 binding intensity,ETS1 [1],880
same,RUNX1 binding intensity,RUNX1 [4],769
GGGCAGGAAGGAAGAGGGCTCCTCCCCACAAGCTCT,ETS1 binding intensity,ETS1 [1],437
same,RUNX1 binding intensity,RUNX1 [4],738
same,ETS1 binding intensity,ETS1 [2],492
TGGCTGTCACTTCCTGTCCCACTGTGGTTCCTGGGA,ETS1 binding intensity,ETS1 [1],4940
same,RUNX1 binding intensity,RUNX1 [4],763
same,ETS1 binding intensity,ETS1 [2],5740
CCACGTAAAGGCGGAAGCGGTTGAGTGGACGCCATC,ETS1 binding intensity,ETS1 [1],3090
same,RUNX1 binding intensity,RUNX1 [4],708
CCAGGCGGAAGCGGCCGGGAGTAGCGCTGCGGTTGG,ETS1 binding intensity,ETS1 [1],631
same,RUNX1 binding intensity,RUNX1 [4],817
CATCTACTGAGGAAGTGTAAGCCACAATAAGAAGCC,ETS1 binding intensity,ETS1 [1],641
ATTAGAGGTAGAGGAAATACCACATGCAAAGGTTTG,ETS1 binding intensity,ETS1 [1],793
same,RUNX1 binding intensity,RUNX1 [4],785
same,ETS1 binding intensity,ETS1 [2],1090
CTCTGAACTTCCTCTCTTTTAACCACAACTTACTAC,ETS1 binding intensity,ETS1 [1],549
same,RUNX1 binding intensity,RUNX1 [4],10500
CAGCAAGCGTCCAGGAAGTGTGTGGGGGAGGTGTGG,ETS1 binding intensity,ETS1 [1],2010
CCTTGCTACAGGATGTTTTGACCACGAGCCCAGGAG,ETS1 binding intensity,ETS1 [1],1440
same,RUNX1 binding intensity,RUNX1 [4],1090
CCCATTTCCTGCTCTCCAGAGTTAACCACTGAAGTC,ETS1 binding intensity,ETS1 [1],815
same,RUNX1 binding intensity,RUNX1 [4],1440
CCGCTTCCGGGACGCGAATCGCTCTGCGGCTGCGTC,ETS1 binding intensity,ETS1 [1],556
same,RUNX1 binding intensity,RUNX1 [4],832
GGTGCCTGGGGAGGATGTGGGCTGACTGGGAGGGGT,ETS1 binding intensity,ETS1 [1],870
same,RUNX1 binding intensity,RUNX1 [4],869
GCCACACTTCCGGCGGGGCTGCGACCGCAGAGGGGC,ETS1 binding intensity,ETS1 [1],1170
same,RUNX1 binding intensity,RUNX1 [4],1140
AAAGGGCAGACTTCCCTGCCCACATCTCTGCTCCTG,ETS1 binding intensity,ETS1 [1],462
GAGGACTTCCGGGTGCGTGTGATATCTGCGGGCCCG,ETS1 binding intensity,ETS1 [1],802
same,RUNX1 binding intensity,RUNX1 [4],703
same,ETS1 binding intensity,ETS1 [2],793
GGGGCCCCGGATGCACTGAGCGGCTGCGGCGCGGCT,ETS1 binding intensity,ETS1 [1],613
TTGAAAAGGAAGTTCATTTGTACTGAGGTGGTTTTA,ETS1 binding intensity,ETS1 [1],602
AGTGGCAGTGCAGGAAGTGGTTTGTCTGGTACAATC,ETS1 binding intensity,ETS1 [1],3750
same,RUNX1 binding intensity,RUNX1 [4],788
same,ETS1 binding intensity,ETS1 [2],6800
AACACTATTTCCTTTCTTGCTGCCCACATTTTAACA,ETS1 binding intensity,ETS1 [1],520
